The entries come from a sample that favours hits as a whole.
NPSR antagonist: neuropeptide S receptor (human) antagonism, cAMP; Potency, µM (top dose mostly 38.3 µM), inactives show top-dose activity change, negative = inhibition, most hits filed as inhibitors; Q6W5P4; 1% of 220,000 active; CHO-NPSR cells, cAMP TR-FRET, antagonist mode; also: nearly all actives have a fitted effect of over 50% in size
Target sequence (Q6W5P4 whole entry, looked up): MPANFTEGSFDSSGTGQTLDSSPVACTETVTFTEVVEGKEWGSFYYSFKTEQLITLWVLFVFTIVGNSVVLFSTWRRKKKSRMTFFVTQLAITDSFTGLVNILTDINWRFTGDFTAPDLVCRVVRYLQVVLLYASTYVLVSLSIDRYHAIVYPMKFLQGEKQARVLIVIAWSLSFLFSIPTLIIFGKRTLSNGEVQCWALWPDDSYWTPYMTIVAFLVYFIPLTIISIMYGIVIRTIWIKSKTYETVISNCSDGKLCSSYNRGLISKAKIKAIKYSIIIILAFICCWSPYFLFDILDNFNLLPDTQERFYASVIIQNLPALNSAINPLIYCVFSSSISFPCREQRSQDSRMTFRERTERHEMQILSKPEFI
ERK EGF block: blocks ERK signaling stimulated by EGF. HEK293-V1b, EGF-stimulated phospho-ERK AlphaScreen. Potency, µM (doses to about 11.5 µM), for the others: at the highest dose activity change, negative = inhibition, most hits filed as inhibitors. 0.41% of 130,000 active. AID 1454;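 also: plate controls were stimulated vehicle wells for no effect and unstimulated vehicle basal for full effect; nearly all actives have a fitted effect of over 55% in size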
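Compounds are titrated over HEK293-V1b cells kept overnight in 1% FBS. After 30 min at 37C, EGF (25 nM final) triggers ERK phosphorylation for 5 min, measured by AlphaScreen in lysates.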
* marks the source's active call; other numbers are inactive results; ? = inconclusive; · = no result given; [ ] = another dose, or the depositor's remark. Calls follow the shape of the dose curve; as a rule, active = well fitted curve in the direction sought with a large enough effect; inconclusive = small, poorly fitted or top-dose-only effect, or another doubt; inactive = no such curve, though single readings can be large; an effect the other way counts as inactive or inconclusive. Unless noted, % is scaled to controls: 0 for no effect and ±100 for the full control effect; potency is read from the fitted curve at half-maximal effect.

SMILES	NPSR antagonist	ERK EGF block
COc1c(CO)cc(CO)cc(CO)c1=O	·	-7.0%
CCOC(=O)c1ccc(Nc2ncnc3ccccc23)cc1	-25.9%	-7.4%
Cc1[nH]n(-c2ccccc2)c(=O)c1/C=N/NC(=O)c1cccc([N+](=O)[O-])c1	-4.1%[46.1 µM]	·
CCc1c(C)nc2cc(-c3ccc(OC)c(OC)c3)nn2c1NCC1CC1	12.6µM*	·
COC(=O)N1C(C)=Cc2ccccc2C1C/C(C)=C/C(C)=O (configuration not stated)	·	-7.5%
CC(=O)N1CCC2(CC1)CCN(c1ncccn1)CC2	·	8.9%
COc1ccc(-c2cn[nH]c2-c2ccc(OCc3ccccc3)cc2O)cc1	?	22.4µM*
COCCCNC(=O)c1ccccc1Oc1ccccc1	-13.2%[46.1 µM]	·
COc1ccc2c(c1)c(=O)oc1cc(O)ccc12	-1.0%	-1.9%[57.5 µM]
CCN(CC)CCCNC(=O)c1cc2c(Cl)nc3ccccc3c2s1	6.3%	-11.2%
CC1=C/C(=N\OS(=O)(=O)c2ccccc2)C(C(C)C)=CC1=O	10µM*	?
C=CC(C1=CC(=O)C(OC)=CC1=O)c1ccc(O)cc1 (configuration not stated)	·	4.8%
Cc1cc(C)nc(NC(=NCCc2c[nH]c3ccccc23)NC(=O)Nc2ccc(Cl)cc2)n1	12.6µM*	-2.5%
O=C1/C(=C\c2ccc(-c3ccccc3[N+](=O)[O-])o2)C(c2ccccc2)=NN1c1ccccc1	-16.0%	28.2µM*
CC(C)(C)Nc1oc(-c2ccccc2)nc1-c1ccc(C(F)(F)F)cc1	·	-6.5%
CC1(C)C(=O)C(c2ccccc2)=C2CN3C(=O)N(CCc4ccccc4)C(=O)C3(Cc3ccccc3)C=C21 (configuration not stated)	·	4.3%
COc1ccc(NC(=O)/C(Cl)=C(/Cl)S(=O)Cc2ccc(Cl)cc2)cn1 (configuration not stated)	7.94µM*	?
Cc1ccc(-n2[nH]c(C)c(/C=N/Nc3ccc([N+](=O)[O-])cc3[N+](=O)[O-])c2=O)cc1C	-36.0%	15.8µM*
Cc1ccc(-c2nn(-c3ccccc3)cc2/C=C2\SC(=S)N(CC(=O)O)C2=O)cc1	12.6µM*	?
COc1ccccc1OCC(O)Cn1c(=N)n(Cc2ccccc2)c2ccccc21 (configuration not stated)	4.2%[46.1 µM]	·
CCCCC/C=C\C/C=C\C/C=C\C/C=C\CCCCCC(=O)NCCCC(=O)O	·	-1.5%
O=C(/C=C/c1ccncc1)c1cc(Cl)ccc1O	38.0%	9.5%[57.5 µM]
CCCCCC(O)/C=C/C=C\CCCCCCCC(=O)O (configuration not stated)	·	3.8%
CN1CCN(C(=O)c2ccc3c(=O)n(-c4ccc(F)cc4)c(=S)[nH]c3c2)CC1	-11.0%	0.6%
Cc1cccc(CN2C(=O)N/C(=C/c3cc(C)n(-c4cc(C)ccn4)c3C)C2=O)c1	15.8µM*	·
SMILES	NPSR antagonist	ERK EGF block
O=C(Nc1ccc(Oc2ccccc2)cc1)C1CCN(c2c3c(nc4ncnn24)CCC3)CC1	12.6µM*	·
COc1cc(/C=C2/C(=O)c3cccc([N+](=O)[O-])c3C2=O)c(Br)cc1O	10µM*	28.2µM*
CN(C)c1ccc(-c2cc(NCc3cccnc3)ncn2)cc1	·	12.6%
Cc1ccccc1OCC(O)Cn1c(=N)n(Cc2ccccc2)c2ccccc21 (configuration not stated)	10µM*	31.6µM*
COc1cccc([C@@H]2Oc3ccc(Br)cc3C[C@H]2O)c1	·	2.4%
Nc1c(S(=O)(=O)O)cc(Nc2ccc(Nc3nc(Cl)nc(Nc4ccc(S(=O)(=O)O)cc4)n3)c(S(=O)(=O)O)c2)c2c1C(=O)c1ccccc1C2=O	?	25.1µM*
Cc1ccc(N=c2oc3cc(O)ccc3cc2C(N)=O)cc1	-20.5%[46.1 µM]	·
C=CCC(C)(O)c1cccs1 (configuration not stated)	·	-5.2%
CS(=O)(=O)Nc1cccc(-c2cncnc2NCc2cccs2)c1	·	19.0%
COc1ccccc1CNc1ncncc1-c1ccc(N(C)C)cc1	·	20µM*
CCC/C=C(\CCC)C(NC(=O)c1ccccc1)c1ccc(C(=O)OC)cc1 (configuration not stated)	·	0.6%
COc1ccc(-c2ccc(OC)c([C@H]3[C@H]4C=CC[C@@H](C)[C@@H]4C(=O)N3Cc3ccccc3)c2)cc1OC	?	9.5%[57.5 µM]
CC1=C/C(=N\OS(=O)(=O)c2ccccc2)C(C)=CC1=O	2.51µM*	·
CC1(C)c2ssc(=S)c2-c2ccccc2N1C(=O)CSC1=NCCS1	-26.6%[46.1 µM]	·
O=C(N/N=C/c1cn(-c2ccccc2)nc1-c1cc2ccccc2o1)c1ccncc1	-26.0%	1.0%
COC(=O)NC(C(=O)OC)(C(=O)OC)c1ccccc1	·	-5.8%
CCCCC/C=C\C\C=C/C=C/C=C/[C@@H](SCC(N)C(=O)NCC(=O)O)[C@@H](O)CCCC(=O)O (some centres not stated)	·	-13.5%
Cc1[nH]c(N=Nc2ccccc2)nc1N=Nc1ccccc1	30.3%	22.4µM*
N#CC(Cc1ccc(O)c(O)c1)C(=O)N1CCc2ccccc21 (configuration not stated)	-13.0%[46.1 µM]	-7.0%
